Data taken from PubChem BioAssay AID1159580 (chemical genetic matrix, 2015).
Among all 5,500 compounds or so, about 2,000 (36%) were called active. About 18% were inconclusive and are not listed. Rule as the data show it: active = normalized growth mostly below about 0.91 (no sharp cut-off); inconclusive = no clear call, values can overlap the other calls; inactive = mostly above about 0.92. This is one part of the list.

Assay: chemical genetic growth profiling, strain panel (AID 1159580);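 also: tested at 20 µM; growth read once vehicle control cultures reached saturation at 30 °C; 1 = growth at the plate median or of vehicle wells; lower values mean less growth of the strain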
Settings: growth OD

Measured: normalized growth

COC(=O)CC1C2(C)CC34OC5(C)OC6(C7/C(=C(/O)C(C)C)C(=O)OC(c8ccoc8)C7(C)C(OC(=O)C(C)C)C(OC)C6(O5)C13C)C(OC)C4(OC)C2OC(C)=O (stereo not drawn)
inactive: S. cerevisiae deletion strains, locus YAL013W, strain DEP1, stronger effect = lower value 0.997 | S. cerevisiae deletion strains, locus YBR021W, strain FUR4, stronger effect = lower value 1.02 | S. cerevisiae deletion strains, locus YBR229C, strain ROT2, stronger effect = lower value 1 | S. cerevisiae deletion strains, locus YCL029C, strain bik1, stronger effect = lower value 0.99 | S. cerevisiae deletion strains, locus YDL035C, strain GPR1, stronger effect = lower value 1.02 | S. cerevisiae deletion strains, locus YDL074C, strain BRE1, stronger effect = lower value 1.01 | S. cerevisiae deletion strains, locus YDL101C, strain DUN1, stronger effect = lower value 1.01 | S. cerevisiae deletion strains, locus YDL134C, strain PPH21, stronger effect = lower value 1.01 | S. cerevisiae deletion strains, locus YDL185W, strain tfp1, stronger effect = lower value 0.991 | S. cerevisiae deletion strains, locus YDL192W, strain arf1, stronger effect = lower value 0.994 | S. cerevisiae deletion strains, locus YDR101C, strain arx1, stronger effect = lower value 0.991 | S. cerevisiae deletion strains, locus YDR162C, strain NBP2, stronger effect = lower value 1.01 | S. cerevisiae deletion strains, locus YDR318W, strain mcm21, stronger effect = lower value 0.988 | S. cerevisiae deletion strains, locus YDR388W, stronger effect = lower value 0.995 | S. cerevisiae deletion strains, locus YDR502C, strain sam2, stronger effect = lower value 0.988 | S. cerevisiae deletion strains, locus YEL061C, strain CIN8, stronger effect = lower value 0.994 | S. cerevisiae deletion strains, locus YER110C, stronger effect = lower value 0.988 | S. cerevisiae deletion strains, locus YER155C, strain BEM2, stronger effect = lower value 1 | S. cerevisiae deletion strains, locus YER167W, strain BCK2, stronger effect = lower value 1.02 | S. cerevisiae deletion strains, locus YGL078C, strain dbp3, stronger effect = lower value 0.979 | S. cerevisiae deletion strains, locus YGL086W, strain mad1, stronger effect = lower value 0.975 | S. cerevisiae deletion strains, locus YGL248W, strain PDE1, stronger effect = lower value 1.01 | S. cerevisiae deletion strains, locus YGR078C, strain PAC10, stronger effect = lower value 1.02 | S. cerevisiae deletion strains, locus YGR135W, strain pre9, stronger effect = lower value 0.987 | S. cerevisiae deletion strains, locus YGR229C, strain SMI1, stronger effect = lower value 1 | S. cerevisiae deletion strains, locus YGR252W, strain gcn5, stronger effect = lower value 0.937 | S. cerevisiae deletion strains, locus YHR030C, strain SLT2, stronger effect = lower value 1.01 | S. cerevisiae deletion strains, locus YHR079C, strain IRE1 (second series), stronger effect = lower value 0.985 | S. cerevisiae deletion strains, locus YHR094C, strain hxt1, stronger effect = lower value 0.989 | S. cerevisiae deletion strains, locus YHR129C, strain ARP1, stronger effect = lower value 1.01 | S. cerevisiae deletion strains, locus YHR200W, strain rpn10, stronger effect = lower value 0.99 | S. cerevisiae deletion strains, locus YIL066C, strain RNR3, stronger effect = lower value 1.03 | S. cerevisiae deletion strains, locus YIL073C, strain SPO22, stronger effect = lower value 1.03 | S. cerevisiae deletion strains, locus YIL125W, strain kgd1, stronger effect = lower value 0.991 | S. cerevisiae deletion strains, locus YIR030C, strain dcg1, stronger effect = lower value 0.996 | S. cerevisiae deletion strains, locus YJL095W, strain BCK1, stronger effect = lower value 1.03 | S. cerevisiae deletion strains, locus YJL134W, strain LCB3, stronger effect = lower value 1.01 | S. cerevisiae deletion strains, locus YJL168C, strain set2, stronger effect = lower value 0.986 | S. cerevisiae deletion strains, locus YJL187C, strain SWE1 (second series), stronger effect = lower value 1.01 | S. cerevisiae deletion strains, locus YJR043C, strain POL32, stronger effect = lower value 1.01 | S. cerevisiae deletion strains, locus YJR075W, strain HOC1, stronger effect = lower value 1.01 | S. cerevisiae deletion strains, locus YKL009W, strain mrt4, stronger effect = lower value 0.984 | S. cerevisiae deletion strains, locus YKL068W, stronger effect = lower value 1 | S. cerevisiae deletion strains, locus YKL085W, strain MDH1 (second series), stronger effect = lower value 1 | S. cerevisiae deletion strains, locus YKL085W, strain MDH1, stronger effect = lower value 1 | S. cerevisiae deletion strains, locus YKR001C, strain vps1, stronger effect = lower value 0.988 | S. cerevisiae deletion strains, locus YLR039C, strain RIC1, stronger effect = lower value 1.04 | S. cerevisiae deletion strains, locus YLR058C, strain SHM2, stronger effect = lower value 1.01 | S. cerevisiae deletion strains, locus YLR102C, strain apc9, stronger effect = lower value 0.988 | S. cerevisiae deletion strains, locus YLR262C, strain YPT6, stronger effect = lower value 1.05 | S. cerevisiae deletion strains, locus YLR268W, strain sec22, stronger effect = lower value 0.989 | S. cerevisiae deletion strains, locus YLR330W, strain CHS5, stronger effect = lower value 1.01 | S. cerevisiae deletion strains, locus YLR342W, strain FKS1 (second series), stronger effect = lower value 0.999 | S. cerevisiae deletion strains, locus YLR371W, strain rom2, stronger effect = lower value 0.983 | S. cerevisiae deletion strains, locus YLR418C, strain cdc73, stronger effect = lower value 1.01 | S. cerevisiae deletion strains, locus YML016C, strain PPZ1, stronger effect = lower value 1 | S. cerevisiae deletion strains, locus YML032C, strain rad52, stronger effect = lower value 0.985 | S. cerevisiae deletion strains, locus YML124C, strain tub3, stronger effect = lower value 0.99 | S. cerevisiae deletion strains, locus YMR078C, strain ctf18, stronger effect = lower value 0.994 | S. cerevisiae deletion strains, locus YMR223W, strain ubp8, stronger effect = lower value 0.994 | S. cerevisiae deletion strains, locus YMR307W, strain GAS1, stronger effect = lower value 1.05 | S. cerevisiae deletion strains, locus YNL067W, strain RPL9B, stronger effect = lower value 1 | S. cerevisiae deletion strains, locus YNL233W, strain BNI4, stronger effect = lower value 1.04 | S. cerevisiae deletion strains, locus YNL250W, strain rad50, stronger effect = lower value 1.02 | S. cerevisiae deletion strains, locus YNL271C, strain bni1, stronger effect = lower value 0.992 | S. cerevisiae deletion strains, locus YNL298W, strain CLA4, stronger effect = lower value 0.987 | S. cerevisiae deletion strains, locus YNL307C, strain MCK1, stronger effect = lower value 0.996 | S. cerevisiae deletion strains, locus YNL322C, strain KRE1, stronger effect = lower value 1 | S. cerevisiae deletion strains, locus YNR052C, strain pop2, stronger effect = lower value 0.977 | S. cerevisiae deletion strains, locus YOL012C, strain htz1 0.95 | S. cerevisiae deletion strains, locus YOL147C, strain pex11, stronger effect = lower value 0.984 | S. cerevisiae deletion strains, locus YOR061W, strain CKA2, stronger effect = lower value 1.01 | S. cerevisiae deletion strains, locus YOR069W, strain VPS5, stronger effect = lower value 1.01 | S. cerevisiae deletion strains, locus YOR136W, strain idh2, stronger effect = lower value 0.991 | S. cerevisiae deletion strains, locus YOR144C, strain elg1, stronger effect = lower value 0.989 | S. cerevisiae deletion strains, locus YOR184W, strain ser1, stronger effect = lower value 0.976 | S. cerevisiae deletion strains, locus YOR316C, strain cot1, stronger effect = lower value 0.992 | S. cerevisiae deletion strains, locus YPR119W, strain clb2, stronger effect = lower value 0.982 | S. cerevisiae deletion strains, locus YPR141C, strain kar3, stronger effect = lower value 0.998 | S. cerevisiae deletion strains, locus YPR163C, strain tif3, stronger effect = lower value 0.999 | S. cerevisiae deletion strains, locus YPR167C, strain met16, stronger effect = lower value 0.99 | S. cerevisiae deletion strains, strain wtn01, stronger effect = lower value 0.974 | S. cerevisiae strains, strain wild type, stronger effect = lower value 1.01
